Bioassay records deposited in PubChem by National Center for Advancing Translational Sciences (NCATS).
An excerpt weighted towards active compounds, which were near 19% of everything screened.
IL1B secr inh = inflammasome signaling inhibition, IL-1 beta readout. THP-1 LPS/ATP IL-1B secretion, AlphaLISA, 16 h; stronger effect = lower value. activity change, % at 57.5 µM. actives 4.7% (n = 360,000); in the data active = activity change below about -50%; inconclusive = mostly about -30% to -49%; also: % is scaled to controls: 0 for no effect and ±100 for the full control effect
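THP-1 cells pretreated 1 hr with compounds (up to 57.5 uM final), then stimulated with LPS (250 ng/mL final) plus ATP (1.25 mM final); secreted IL-1B measured by AlphaLISA after 16 hr, decreased signal indicating inhibition.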
MCF10A rerep = induces DNA re-replication in MCF 10a normal breast cells. MCF 10A DNA re-replication, Hoechst nuclear intensity, 48 h. actives 2.9% (n = 350,000). Potency, µM (highest dose often 46.1 µM), without a hit: top-dose activity, positive = re-replication, most hits filed as activators; also: potency is read from the fitted curve at half-maximal effect; % of control where 0% means no effect; nearly all actives have a fitted effect of over 50% in size
TDP1 cell noCPT = qHTS for Inhibitors of human tyrosyl-DNA phosphodiesterase 1 (TDP1): qHTS in cells in absence of CPT | actives 15% (n = 420,000) | DT40 Tdp1-/- hTDP1 cells, no CPT, ATP luminescence, 48 h | Potency, µM (series often up to 46.2 µM), inactives show top-dose activity change, negative = growth inhibition, most hits filed as inhibitors; also: potency is read from the fitted curve at half-maximal effect; % is scaled to controls: 0 for no effect and ±100 for the full control effect; nearly all actives have a fitted effect of over 55% in size
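Chicken DT40 Tdp1-/- cells complemented with human TDP1, screened without camptothecin (DMSO vehicle only), 400 cells/well. Compounds pin-transferred, cells incubated at 37 °C for at least 48 hr. Growth read as ATP-dependent luminescence (CellTiter-Glo, 30 min at RT).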
DT40 TDP1 CPT = DT40-hTDP1 cell growth loss with CPT | chicken DT40 Tdp1-/-;hTDP1 cells + 20 nM CPT, ATP luminescence, 48 h | Potency, µM (highest dose often 46.2 µM), inactives show at the top dose activity change, negative = growth inhibition, usual class: inhibitors | actives 12% (n = 420,000) | AID 686979; also: potency is read from the fitted curve at half-maximal effect; % is scaled to controls: 0 for no effect and ±100 for the full control effect; nearly all actives have a fitted effect of over 55% in size
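Cell growth measured by CellTiter-Glo luminescence after a minimum 48 h, 37 C compound exposure with 20 nM CPT in Tdp1-knockout DT40 cells stably expressing hTDP1, seeded 400/well; qHTS titration format.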
SW480 rereplic = DNA re-replication induction in SW480 cells | AID 624297 | SW480 DNA re-replication, Hoechst DNA content imaging, 48 h | Potency, µM (titrated, usually from 46.1 µM), for the others: top-dose re-replication activation, usual class: activators | actives 1.8% (n = 340,000); also: potency is read from the fitted curve at half-maximal effect; % of control where 0% means no effect; nearly all actives have a fitted effect of over 55% in size
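Compounds, transferred as 23 nL by pin tool, were incubated with cells for 48 hr; DNA content per nucleus was then quantified by Hoechst staining and fluorescence plate imaging.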
BCR signal inh = blocks chronic active B-cell receptor signaling. ABC-DLBCL IkBa-CBG/CBR reporter, luminescence ratio, 4 h. Potency, µM (highest dose often 46.1 µM), without a hit: at the top dose activity change, negative = inhibition, hits mostly inhibitors. actives 0.05% (n = 340,000); active = well fitted inhibition curve with a large enough effect in the signal ratio, with a control signal flat, not every such curve was filed as active; inconclusive = small, poorly fitted or top-dose-only effect, or effect the other way, or a change in a side signal; the % refers to the signal ratio;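 also: potency is read from the fitted curve at half-maximal effect; plate controls were basal doxycycline-induced cells for no effect and cells given 10 µM MG132 for full effect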
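TMD8 human ABC-DLBCL cells with doxycycline-inducible IκBα–green luciferase fusion and unfused red luciferase, in 0.5% FBS medium; compounds up to 46 uM, 4 h at 37C. Green/red luminescence ratio, filter-overlap corrected, fitted to concentration-response curves.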
The depositor's hits bear a star; ? = inconclusive; · = no result given; [ ] = remark or other dose. Unless noted, calls follow the shape of the dose curve; as a rule, active = well fitted curve in the direction sought with a large enough effect; inconclusive = small, poorly fitted or top-dose-only effect, or another doubt; inactive = no such curve, though single readings can be large; an effect the other way counts as inactive or inconclusive.

SMILES	IL1B secr inh	MCF10A rerep	TDP1 cell noCPT	DT40 TDP1 CPT	SW480 rereplic	BCR signal inh
c1ccc(CN2CCC3CC2c2c3cccc2N2CCOCC2)cc1 (centres undefined)	28	·	15µM*	?	·	·
COc1ccc(S(=O)(=O)N(CCc2ccccc2)CC(=O)Nc2cc(C)ccc2C)cc1	·	·	21µM*	18µM*	·	·
c1ccc(CN2CCN(c3ncccn3)CC2)cc1	-4	?	3%	6%	0%	7%
CCOc1cccc2sc(N(Cc3cccnc3)C(=O)c3ccc(C#N)cc3)nc12	·	·	23µM*	18µM*	·	?
CC1CCCCN1C(=O)CSc1nc(C2CC2)nc2ccccc12 (centres undefined)	-77*	?	?	?	?	?
N#C/C(=C\c1cccc([N+](=O)[O-])c1)c1nnc2n1CCCCC2	-91*	7%	?	?	-2%	?
COc1ccc(-c2ccc(CCC(=O)O)o2)cc1	?	?	?	21µM*	?	-15%
C=CCn1c(NS(=O)(=O)c2ccccc2)c(S(=O)(=O)c2ccc(C)cc2)c2nc3ccccc3nc21	-84*	15µM*	?	?	?	?
CN(C)CCCN1c2ccccc2CCc2ccccc21	?	·	·	·	-2%	·
Cc1ccc(S(=O)(=O)N2C[C@H]3N(C(=O)OC(C)C)N(C(=O)OC(C)C)C[C@H](OC(=O)NCc4ccccc4F)[C@@]3(O)C2)cc1	-25	·	23µM*	?	·	·
COC(=O)c1ccccc1NC(=O)c1cc2c(s1)-c1ccccc1OC2	·	·	?	16µM*	·	·
CC(c1ccccc1)C1CC(=O)N(Cc2ccco2)C1=O (centres undefined)	24	1%	21µM*	?	-6%	2%
O=C(Nc1nnc(C2CC2)o1)c1ccc(S(=O)(=O)N2CCCCC2)cc1	-69*	10%	?	?	20%	5%
Cc1cccc(C)c1-n1nnnc1C(c1cc2ccccc2o1)N1CCN(C/C=C/c2ccccc2)CC1 (centres undefined)	-11	·	23µM*	18µM*	·	·
S=C(NCCc1ccccc1)Nc1ccc(Br)cc1	-70*	?	23µM*	?	-2%	?
Cc1ccc(NC(=O)c2ncn(CCCNCC(C)c3ccccc3)n2)cc1C (centres undefined)	-10	-7%	?	?	?	·
COc1ccc(/C=C/C(=O)OCC(=O)Nc2cc(S(=O)(=O)N(C)C)ccc2Cl)cc1	-4	10%	0%	3%	-4%	-1%
COc1cccc(CNC(=O)C2CCN(c3nnc(N4CCCC4=O)s3)CC2)c1	-1	0%	-7%	-16%	-17%	-5%
CC1CCN(S(=O)(=O)c2ccc(C(=O)Nc3nnc(-c4ccncc4)o3)cc2)CC1	37	?	?	?	16µM*	?
O=C(N/N=C/c1ccco1)c1cc(-c2cccc(Br)c2)nc2ccccc12	-10	?	5.8µM*	?	13%	3%
COc1cc2sc3ccc(C#Cc4ccccn4)cc3c(=O)c2cc1OC	-7	?	?	-89%	?	·
O=C(CSc1nnc(COc2ccc(Cl)cc2)o1)N1CCOCC1	42	-4%	-19%	-9%	-1%	-1%
CC(C)(C)c1ccc(C(=O)O[C@H]2[C@H](Cc3ccccc3)NS(=O)(=O)[C@H]3C[C@@H]4C=C[C@]23O4)cc1	-25	18%	?	?	-4%	6%
CC12CC(NC(=O)N1Cc1ccccc1)c1ccccc1O2 (centres undefined)	6	3%	-21%	?	-9%	-6%
CCC(C)c1ccc(N(C(=O)c2ccco2)C(C(=O)NC2CCCC2)c2cccnc2)cc1 (centres undefined)	-21	12%	16µM*	18µM*	1%	9%
SMILES	IL1B secr inh	MCF10A rerep	TDP1 cell noCPT	DT40 TDP1 CPT	SW480 rereplic	BCR signal inh
Cc1ccc2nc(-c3ccccn3)c(Nc3ccccc3C)n2c1	72	?	10µM*	16µM*	3.7µM*	-3%
COc1ccccc1-n1c(SCc2cc(=O)oc3cc(O)ccc23)nc2ccccc2c1=O	7	?	?	23µM*	4%	?
N#CC1=C(N)N2C(=C(C#N)C1c1ccc(Br)cc1)Nc1ccccc12 (centres undefined)	?	2.1µM*	3.3µM*	6.5µM*	16µM*	?
Cc1ccc(Cl)c(OCCCCN(C)Cc2ccccc2)c1	-57*	8%	?	?	4%	-9%
Cc1cc(C)c(S(=O)(=O)N2CCN(c3ccccc3)CC2)c(C)c1	0	-3%	?	?	1%	2%
COc1ccc(C(=O)NCC(c2cccnc2)N2CCc3ccccc32)cc1OC (centres undefined)	·	·	21µM*	15µM*	·	·
CCC(C)(C)n1nnnc1C(c1ccc(O)c(OC)c1)N1CCN(c2nc3ccccc3s2)CC1 (centres undefined)	15	?	16µM*	?	?	?
CC(=O)Nc1ccc(CNc2nc3cc(-c4ccc(F)cc4)sc3c(=O)n2C)cc1	-2	·	?	?	·	·
CCN1CCN(c2cc(C)c3cc(NC(=O)CCC(=O)N4CCN(c5ccccc5)CC4)ccc3n2)CC1	-21	?	?	?	?	0%
Cc1cc(Br)ccc1NC(=O)CSc1c2c(nc3ccccc13)CCC2	·	·	12µM*	15µM*	·	·
COc1ccc(NC(=O)C2CC(=O)N/C(=N/N=C/c3ccccc3)S2)cc1 (centres undefined)	1	4%	-7%	-4%	4%	-1%
COc1ccccc1NS(=O)(=O)c1cc(NC(=O)c2ccccc2C)ccc1N1CCOCC1	-20	8%	?	?	-8%	·
CC(C)c1ccc(-c2c(C#N)c(N)nc(SCC(=O)N3CCCCCC3)c2C#N)cc1	19	15%	-18%	-16%	4%	23%
CC1CCN(S(=O)(=O)c2cc(F)ccc2CN2C(=O)c3cccnc3C2=O)CC1	-9	-11%	6%	1%	5%	0%
Cc1ccccc1CCNC(=O)c1ccc(Cl)c(S(=O)(=O)N2CC(C)OC(C)C2)c1 (centres undefined)	-8	?	?	18µM*	7%	0%
COc1ccccc1N1CCN(c2ncnc3c2cnn3-c2ccc(C)cc2)CC1	·	·	-5%	-20%	·	2%
